Assay outcomes: PubChem, National Center for Advancing Translational Sciences (NCATS)
Hits are enriched below; roughly 19% of the tested compounds scored in any of these assays.
IL1B secr inh: qHTS for Inhibitors of Inflammasome Signaling: IL-1-beta AlphaLISA Primary Screen; THP-1 LPS/ATP IL-1B secretion, AlphaLISA, 16 h; stronger effect = lower value; AID 743279, 2014; 360,000 tested, 4.7% active; activity change, % at 57.5 µM; in the data active = activity change below about -50%; inconclusive = mostly about -30% to -49%; also: % is scaled to controls: 0 for no effect and ±100 for the full control effect
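Secreted IL-1B measured by AlphaLISA bead assay after 16 h compound exposure of THP-1 cells; compounds (final up to 57.5 uM) added 1 h before LPS (250 ng/mL) and ATP (1.25 mM) stimulation; lower signal means less secretion.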
TDP1 cell CPT: qHTS for Inhibitors of human tyrosyl-DNA phosphodiesterase 1 (TDP1): qHTS in cells in presence of CPT | chicken DT40 Tdp1-/-;hTDP1 cells + 20 nM CPT, ATP luminescence, 48 h | Potency, µM (highest dose often 46.2 µM), inactives show at the highest dose activity change, negative = growth inhibition, hits mostly inhibitors | 420,000 tested, 12% active | AID 686979, 2013; also: potency is read from the fitted curve at half-maximal effect; % is scaled to controls: 0 for no effect and ±100 for the full control effect; nearly all actives have a fitted effect of over 55% in size
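Chicken DT40 Tdp1-/- cells stably complemented with human TDP1 were seeded at 400 cells/well in medium containing 20 nM camptothecin, exposed to pin-transferred compounds, and grown at 37 °C for at least 48 hr. Viability was read as ATP luminescence.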
S-ASM inh: Inhibitors of Secretory Acid Sphingomyelinase (S-ASM): qHTS; AID 504937, 2011; Potency, µM (series often up to 57.5 µM), inactives show top-dose activity change, negative = inhibition, usual class: inhibitors; 340,000 tested, 0.006% active; placental ASM, HMU-PC fluorogenic substrate, 60 min; Sphingomyelin phosphodiesterase (Homo sapiens), P17405; also: potency is read from the fitted curve at half-maximal effect
Target sequence (P17405 47-631 limits assumed): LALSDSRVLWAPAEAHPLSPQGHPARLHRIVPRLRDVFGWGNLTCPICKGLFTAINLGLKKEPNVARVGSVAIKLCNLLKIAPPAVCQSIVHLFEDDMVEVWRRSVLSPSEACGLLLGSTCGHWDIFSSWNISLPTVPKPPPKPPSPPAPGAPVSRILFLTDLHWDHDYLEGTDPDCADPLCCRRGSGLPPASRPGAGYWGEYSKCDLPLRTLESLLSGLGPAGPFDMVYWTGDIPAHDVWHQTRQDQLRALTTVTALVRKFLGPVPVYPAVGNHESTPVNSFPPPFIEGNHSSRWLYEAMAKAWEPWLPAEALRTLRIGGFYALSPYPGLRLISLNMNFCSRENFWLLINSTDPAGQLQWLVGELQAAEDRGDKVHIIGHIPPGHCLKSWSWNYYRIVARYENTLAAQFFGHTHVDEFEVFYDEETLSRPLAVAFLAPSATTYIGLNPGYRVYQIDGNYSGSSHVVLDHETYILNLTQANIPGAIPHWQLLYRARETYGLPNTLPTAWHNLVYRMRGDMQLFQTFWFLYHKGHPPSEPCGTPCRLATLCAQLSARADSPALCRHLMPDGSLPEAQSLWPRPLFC
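Steps: dispense placental human ASM, pin compound, wait 10 min at room temperature, add HMU-PC0 substrate at 9 uM final, incubate 60 min at 37 °C, add stop solution raising pH to 10, read fluorescence.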
TGFb SMAD3 inh: qHTS for Inhibitors of TGF-b; HepG2 CAGA-GFP TGF-b/SMAD3 reporter, GFP fluorescence, 18 h; TGF-beta stimulated, 500 pg/mL final; Potency, µM (highest dose often 46.1 µM), for inactives: top-dose activity, negative = inhibition, most hits filed as inhibitors; 410,000 tested, 1.2% active; also: potency is read from the fitted curve at half-maximal effect; % is scaled to controls: 0 for no effect and ±100 for the full control effect; nearly all actives have a fitted effect of over 65% in size
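Inhibition was scored as loss of TGF-beta-induced (500 pg/mL final, 18 hours, 37 degrees C) GFP in HEPG2 cells carrying a CAGA-GFP reporter, in DMEM with 1% FBS. Well GFP was summed per cell; Activity was normalised to unstimulated and stimulated DMSO wells, then concentration-response fitting.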
TDP1 cell noCPT: qHTS for Inhibitors of human tyrosyl-DNA phosphodiesterase 1 (TDP1): qHTS in cells in absence of CPT; DT40 Tdp1-/- hTDP1 cells, no CPT, ATP luminescence, 48 h; Potency, µM (doses to about 46.2 µM), inactives show at the highest dose activity change, negative = growth inhibition, most hits filed as inhibitors; 420,000 tested, 15% active; also: potency is read from the fitted curve at half-maximal effect; % is scaled to controls: 0 for no effect and ±100 for the full control effect; nearly all actives have a fitted effect of over 55% in size
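Growth kinetics read by CellTiter-Glo luminescence after ≥48 hr at 37 °C. Cells: DT40 Tdp1-/- stably carrying human TDP1, 400 per well, compound exposure in the absence of CPT (DMSO vehicle).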
HepG2 tox: qHTS for Inhibitors of TGF-b: Cytotox Counterscreen; HepG2 CAGA-GFP viability, ATP luminescence, 18 h; Potency, µM (titrated, usually from 46.1 µM), for the others: at the top dose activity change, negative = cytotoxicity, actives largely listed as cytotoxic; 410,000 tested, 0.76% active; AID 588856, 2011; also: potency is read from the fitted curve at half-maximal effect
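HepG2 CAGA-GFP cells (1000/well, DMEM with 1% FBS) received compound, then TGF-beta at 500 pg/mL final, and were incubated 18 hours at 37 degrees C. Viability was read by CellTiter-Glo luminescence. Media-only wells were set as complete cell-killing and DMSO as no toxicity.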
Active calls of the source: *; ? = inconclusive; nt = no result shown. Unless noted, calls follow the shape of the dose curve; as a rule, active = well fitted curve in the direction sought with a large enough effect; inconclusive = small, poorly fitted or top-dose-only effect, or another doubt; inactive = no such curve, though single readings can be large; an effect the other way counts as inactive or inconclusive.

SMILES	IL1B secr inh	TDP1 cell CPT	S-ASM inh	TGFb SMAD3 inh	TDP1 cell noCPT	HepG2 tox
CCOCC(=O)NC1CCc2cc(OC(=O)COCC)c(OC)c(OC)c2-c2ccc(SC)c(=O)cc21 (stereo not given)	27.2	0.0231µM*	-6.1%	?	0.146µM*	5.1%
CC(C)c1ccc(OCC(=O)Nc2c3c(nn2C(C)(C)C)CS(=O)(=O)C3)cc1	-11.9	11.6µM*	nt	8.8%	?	-0.4%
Cc1cccc(Cn2c(=O)n(-c3ccc(Cl)c(Cl)c3)c(=O)c3c(C)c(C)sc32)c1	nt	-22.7%	nt	-10.3%	?	-14.9%
Cc1ccc(NC(=O)Cc2ccc(-n3c(C)nc4cccnc43)cc2)c(Cl)c1	nt	5.17µM*	nt	?	4.11µM*	-14.8%
NC(=O)c1ccccc1OCC(=O)N1CCC(Cc2ccccc2)CC1	-22.8	7.31µM*	-0.9%	?	9.2µM*	-27.9%
CC(C)Oc1ccc(C(=O)Nc2cc(S(=O)(=O)N3CCOCC3)ccc2N2CCOCC2)cc1	-7.3	?	-2.9%	7.8%	20.6µM*	-15.6%
CC(C)(C)C(=O)N1CCN(c2ccnc3cc(Cl)ccc23)CC1	-13.5	?	-1.7%	-22.9%	?	-33.2%
O=C(COc1coc(CN2CCN(c3ccccc3)CC2)cc1=O)Nc1ccc(F)cc1	-7.3	-38.8%	nt	6.4%	-27.5%	-12.9%
C=CC[C@@H](Cc1ccc(F)cc1)C(=O)OC[C@@H]1CCCN1C(=O)[C@@H](CC=C)CC(=O)N[C@H](CO)Cc1ccccc1	?	10.3µM*	-1.5%	?	16.4µM*	-36.4%
O=C(O)c1ccc(N2C(=O)CSC2=S)cc1	-62.3*	?	3.1%	5.8%	?	-16.7%
CC(=O)O[C@H]1[C@@H](O)[C@H](O)[C@H](Oc2c(O)c(C)c3c4c2[C@@H](C)CC[C@@H]4[C@@H](C)C[C@H]3C=C(C)C)O[C@H]1C	-2.7	?	-15.4%	11.2µM*	18.4µM*	-113.7%
CN(C)c1nc(N(C)C)nc(N2CC(=O)N(c3ccccc3)C2=N)n1	9.2	-22.8%	4.5%	-1.7%	?	4.7%
O=C(O)c1ccc(N2CCCCCC2)c(N2C(=O)c3ccccc3C2=O)c1	12.2	4.3%	0.5%	0.0%	4.0%	-6.4%
O=C(NC(=S)N1CCc2ccccc21)c1ccccc1Br	15.0	18.4µM*	-0.8%	8.6%	20.6µM*	-23.6%
CCOC(=O)c1c(C)[nH]c(C(=O)CN2C(=O)NC(C)(c3ccc(C)cc3)C2=O)c1C (stereo not given)	-7.9	?	-16.9%	-16.5%	23.1µM*	-27.7%
Cc1ccc(NC(=O)c2cccc3c(=O)c4c([nH]c23)CCCC4)c(C)c1	nt	?	nt	-3.7%	?	8.7%
CC(C)C(NC(=O)CCNC(=O)c1ccc(C(C)(C)C)cc1)c1nc2ccccc2[nH]1 (stereo not given)	1.1	?	-3.0%	2.3%	18.4µM*	-2.5%
Cn1c(=O)c(C(=O)CN2CCc3ccccc32)c(N)n(Cc2ccccc2)c1=O	32.1	13µM*	0.5%	-3.2%	18.4µM*	-7.1%
O=C(CSc1cccc2cccnc12)N1CCCC1	-115.9*	4.11µM*	2.4%	?	5.17µM*	15.8µM*
O=C(Nc1c(C(=O)N2CCN(c3ccccc3)CC2)oc2ccccc12)c1ccccc1F	nt	?	nt	?	?	-6.4%
CCN(CC(=O)Nc1c(F)cccc1F)C(=O)Cc1ccc(S(=O)(=O)N2CCOCC2)s1	5.7	2.3%	4.5%	-20.3%	0.5%	-4.3%
